The panel holds about 83,000 compounds, 20% with a hit somewhere; the sample as a whole holds those more often.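 Cells were grown in 96-well plates and exposed to the test compound at a single concentration for 48 hours; results are reported as percent growth, with values below 10 considered active.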 Calls of active or inactive are those of the source.
How the values were obtained:
Assay in all cases: NCI-60 one-dose screen, 48 h (100 = growth as untreated, 0 = no growth, -100 = all killed)
Conditions in all cases: 10 µM
NCI-H23 lung = test system: NCI-H23 lung
NCI-H226 lung = test system: NCI-H226 lung
NCI-H322M lung = test system: NCI-H322M lung
HOP-62 NSCLC = test system: HOP-62 NSCLC
NCI-H460 lung = test system: NCI-H460 lung
NCI-H522 lung = test system: NCI-H522 lung
A549/ATCC NSCLC = test system: A549/ATCC NSCLC
786-0 renal = test system: 786-0 renal
COLO 205 colon = test system: COLO 205 colon
DU-145 prostate = test system: DU-145 prostate

Measured: growth

COc1cc(C(=O)/C=C/c2cc(-c3cc(OC)c(OC)c(OC)c3)n[nH]2)cc(OC)c1OC
active: NCI-H322M lung -8.96% | HOP-62 NSCLC -30.1% | NCI-H522 lung -75.5% | 786-0 renal -71.7% | COLO 205 colon -88.3% | DU-145 prostate 4.4%
inactive: NCI-H23 lung 68.4% | NCI-H226 lung 36.8% | NCI-H460 lung 29.7% | A549/ATCC NSCLC 53.6%

CC(C)C[C@H](NC(=O)[C@H](Cc1cccc2ccccc12)NS(=O)(=O)c1cccc2cccnc12)B(O)O
active: NCI-H23 lung -52.9% | NCI-H226 lung -66.6% | NCI-H322M lung -9.95% | HOP-62 NSCLC -72.3% | NCI-H460 lung -53.2% | NCI-H522 lung -56.4% | A549/ATCC NSCLC 5.39% | 786-0 renal -19.4% | COLO 205 colon -36.5% | DU-145 prostate -20.7%

c1ccc(CSc2nnc3c4c5c(sc4nc(-c4cccnc4)n23)CCCCCC5)cc1
active: NCI-H522 lung 6.26%
inactive: NCI-H23 lung 54.7% | NCI-H226 lung 67.1% | NCI-H322M lung 99.7% | HOP-62 NSCLC 91.3% | NCI-H460 lung 19.3% | A549/ATCC NSCLC 36.8% | 786-0 renal 73.6% | COLO 205 colon 20.5% | DU-145 prostate 56.4%

CC1(C)N=C(N)N=C(N)N1c1ccc(CCc2ccccc2)c(Cl)c1
inactive: NCI-H23 lung 21.4% | NCI-H226 lung 32.4% | NCI-H322M lung 28.7% | HOP-62 NSCLC 26.3% | NCI-H460 lung 10.1% | A549/ATCC NSCLC 10.4% | 786-0 renal 20.3% | COLO 205 colon 16% | DU-145 prostate 27.1%
active: NCI-H522 lung 1.84%

CC(C)(C)NC/C(=C\c1ccccc1)C(=O)c1ccccc1
inactive: NCI-H23 lung 12.4% | NCI-H226 lung 49.1% | NCI-H322M lung 63.3% | HOP-62 NSCLC 26.5% | A549/ATCC NSCLC 30.1% | DU-145 prostate 21.8%
active: NCI-H460 lung 8.72% | NCI-H522 lung -92.5% | 786-0 renal -41.6% | COLO 205 colon -74.1%

O=C(CCCCC(=O)Nc1ccc2c(c1)/C(=C/c1ccc[nH]1)C(=O)N2)NO
inactive: NCI-H23 lung 106% | NCI-H226 lung 91.1% | NCI-H322M lung 64.1% | HOP-62 NSCLC 94.3% | NCI-H460 lung 97.6% | NCI-H522 lung 49.4% | A549/ATCC NSCLC 95.6% | 786-0 renal 94.4% | COLO 205 colon 89% | DU-145 prostate 91.2%

Nc1ccn(C2CC(O)C(CO)O2)c(=O)n1 (stereo not given)
inactive: NCI-H23 lung 105% | NCI-H226 lung 99.1% | NCI-H322M lung 223% | HOP-62 NSCLC 98.8% | NCI-H460 lung 102% | NCI-H522 lung 109% | A549/ATCC NSCLC 108% | 786-0 renal 100% | COLO 205 colon 108% | DU-145 prostate 120%

COc1ccc(-c2cc(/C=C/C(=O)c3cc(OC)c(OC)c(OC)c3)[nH]n2)cc1OC
active: NCI-H322M lung 1.57% | HOP-62 NSCLC -27% | NCI-H460 lung -45.7% | NCI-H522 lung -69.8% | 786-0 renal -57.9% | COLO 205 colon -42.5% | DU-145 prostate 0.588%
inactive: NCI-H23 lung 47.2% | NCI-H226 lung 63% | A549/ATCC NSCLC 20.8%

CC(=O)c1cc(Cl)ccc1O
inactive: NCI-H23 lung 106% | NCI-H226 lung 98.1% | NCI-H322M lung 101% | HOP-62 NSCLC 107% | NCI-H460 lung 101% | NCI-H522 lung 118% | A549/ATCC NSCLC 101% | 786-0 renal 104% | COLO 205 colon 112% | DU-145 prostate 105%
